The full list was thinned out, with hits kept by preference.
TTR transcr act = activators of transthyretin transcription | hit rate 1.3% among 92,000 | AID 1117267 | SH-SY5Y TTR promoter Gaussia luciferase, luminescence; 100% = recombinant luciferase protein wells | activation, % at 16.7 µM;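 active means activation above the mean of all tested compounds plus 3 SD, cut at about 9.5% in these data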;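 further: cells exposed to compounds for one day before reading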
HuH7 TTR inh = decreases TTR transcription in HuH7 cells in activator counter-screen. shares compounds with TTR transcr act. HuH7 TTR promoter-Gaussia luciferase reporter, luminescence. inhibition, % at 16.7 µM. hit rate 4% among 1,100. AID 1117279;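 active means average inhibition above the solvent-only control wells' mean plus 3 SD, cut at about 15% in these data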;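 further: inhibitors lower well luminescence so higher value means more inhibition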
TTR up confirm = human TTR transcription activation, confirmation | shares compounds with TTR transcr act | SHSY5Y TTR promoter Gaussia luciferase, luminescence; 100% = purified Lucia enzyme wells, no cells | activation, % at 16.7 µM | 1,100 tested, under 10 active | AID 1117280;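 active means mean activation above a set limit taken from the earlier primary screen, cut at about 11% in these data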
Hits are given with their value; - = inactive.

SMILES | TTR transcr act | others
COc1ccc(CC(NC(C)=O)C(=O)NC2CCN(C(=O)c3ccc([N+](=O)[O-])cc3)CC2)cc1OC (stereo not given) | -
O=C(Cc1cc(=O)[nH][nH]1)N/N=C/c1c(Cl)cccc1Cl | -
O=C(OCC#CCSc1nnc(-c2cccc3ccccc23)o1)c1ccccc1F | -
COC(=O)c1ccc(NC(=O)CCN2CCCCC2)cc1 | 10 | HuH7 TTR inh=-;TTR up confirm=-
CCC1(CC)C(=O)Nc2ccccc21 | -
CCCC1CCC2(CC1)CCC2OC(=S)Nc1ccccc1 (stereo not given) | -
COc1ccc(N=C2SCC(=O)N2Cc2ccccc2)cc1 | -
CCOC(=O)C(=O)Nc1ccccc1C(=O)OCC | -
CCCCN1CCS(=O)(=O)N(Cc2cn(Cc3cccc(Cl)c3)nn2)C(C(=O)OC)C1 (stereo not given) | -
COc1ccc2c3c1OC1CC(O)C=CC31CCN(C)C2 (stereo not given) | 12 | HuH7 TTR inh=-;TTR up confirm=-
COc1cc(Cn2cc([C@]34C[C@H]5C(=O)N(C)CC(=O)N5[C@H]3N(S(=O)(=O)c3ccccc3)c3ccccc34)c3ccccc32)cc(OC)c1 | -
O=C(NCCc1c[nH]c2ccccc12)OCc1cn(Cc2ccccc2C(F)(F)F)nn1 | -
COC(=O)CN1C(=O)N(c2ccccc2)C(N(O)C(=O)Nc2ccccc2)C1(C)C (stereo not given) | -
COc1ccc(CN2C(=O)CCCC2(C)c2nnnn2-c2c(C)cccc2C)cc1OC (stereo not given) | -
COC(=O)c1cc(-c2cccc3ccccc23)c(=O)n2c1CCC2 | -
CCc1cccc(NC(=O)CN2C(=O)NC3(CCCCCCC3)C2=O)c1 | -
COc1ccc(CNC(=O)C2(CC3CC(c4ccccc4)=NO3)CCN(C(=O)CCCCCBr)CC2)cc1 (stereo not given) | -
COC(=O)Cn1cc(C(=O)OC)c2ccccc21 | -
Cc1cc(SCC(=O)O)nc2ccccc12 | 30.5 | HuH7 TTR inh=-;TTR up confirm=-
COC(=O)[C@]12C[C@H](CC(=O)NCC34CC5CC(CC(C5)C3)C4)C(=O)N(Cc3ccc(Cl)cc3Cl)C1=C[C@H](C(C)C)O[C@@H]2C1CC1 | -
CCn1cc(Cl)c(C(=O)Nc2ccc(OC)c(OC)c2)n1 | -
COc1cccc(C2NC(=O)NC(C)=C2C(=O)Nc2ccc(C)cc2)c1 (stereo not given) | 21.2 | HuH7 TTR inh=-;TTR up confirm=-
O=C(Cn1nc(C(F)(F)F)c2c1CCCC2)NCc1ccco1 | 14.5 | HuH7 TTR inh=-;TTR up confirm=-
c1nc(NCC2CCCC2)c2cc(-c3ccc4c(c3)OCO4)ccc2n1 | -
CC(C)(C)S(=O)(=O)N1C[C@@H]2CC(=O)C=C2[C@H]1CCO | -
SMILES | TTR transcr act | others
Cc1ccccc1NCC(=O)N/N=C/c1c[nH]c2ccccc12 | -
COc1ccc(NC2=Nc3cccc4cccc2c34)cc1 | 15 | HuH7 TTR inh=-;TTR up confirm=-
COc1cc(/C=C(\C#N)C(=O)NC(C)C)cc(Cl)c1O | -
Cc1ccc2nc(SCC(=O)N3CCCC3)[nH]c2c1 | -
COc1ccc(N(C(=O)Cc2cccs2)C(C(=O)NC2CCCC2)c2ccncc2)cc1 (stereo not given) | 18.3 | HuH7 TTR inh=-;TTR up confirm=-
Cc1ccc(S(=O)(=O)NCC2Cc3ccccc3N2S(=O)(=O)c2ccc(C)cc2)cc1 (stereo not given) | -
O=S1(=O)c2ccc(Br)cc2OC[C@@H](c2ccccc2)N1Cc1cn(CCC2OCCCO2)nn1 | -
CC(O)(c1ccc(F)c(F)c1)c1nc(-c2ccc(Cl)cc2)cs1 (stereo not given) | -
CCOC(=O)[C@H]1[C@H]2COc3ccccc3[C@@H]2N2C(=O)c3ccc(Cl)cc3NC(=O)[C@@]12C | -
CCCC1CCC2(CC1)CCC2OC(=O)Nc1ccc2c(c1)OCO2 (stereo not given) | -
COc1ccc([N+](=O)[O-])c(OC)c1C(=O)NC(=O)Nc1c(F)cc(F)cc1F | 126.5 | HuH7 TTR inh=-;TTR up confirm=-
CC(C)=CCN1CCN(Cc2ccc3nsnc3c2)CC1CCO (stereo not given) | -
O=C(CSc1cc(Cl)ccc1Cl)N/N=C/c1ccc[nH]1 | -
Cc1csc(C(=O)NCC(=O)NNC(=O)c2cccc(Cl)c2)c1 | -
CCCC1CCC2(CC1)CCC2OC(=O)Nc1cccc(Cl)c1 (stereo not given) | -
CCCCCCC(=O)NC1CCCCN(Cc2ccccc2C)C1=O (stereo not given) | -
CCCCN1C(=O)C(O)(CC(=O)c2ccccn2)c2ccccc21 (stereo not given) | -
COC(=O)[C@]12C[C@H](CC(=O)NCc3cccc(C(F)(F)F)c3)C(=O)N(Cc3ccc(Cl)cc3Cl)C1=C[C@H](C1CCCC1)O[C@@H]2C | -
COc1cccc(N(C)C(=O)[C@@H](C2CC2)[C@@H](O)c2ccc(Cl)cc2)c1 | -
O=C(NCc1ccc(OC(F)(F)F)cc1)c1cc(-c2ccccc2)nn1CC1CC(c2cccnc2)=NO1 (stereo not given) | -
COc1cc(/C(C)=N/NC(=O)Cc2c(C)[nH][nH]c2=O)ccc1O | 14 | HuH7 TTR inh=-;TTR up confirm=-
COC(=O)[C@]12CCCCC=C1N(Cc1ccc(OC)cc1)C(=O)[C@@H]2CC(=O)N1CCC(c2ccccc2)CC1 | -
COc1ccc(-c2cc(=O)[nH]c(N3CCN(Cc4ccccc4)CC3)n2)cc1 | -
CCC/C(=N\NC(=O)c1ccccc1C)c1ccccc1 | 10 | HuH7 TTR inh=-;TTR up confirm=-
CCN(C(=O)[C@@H](C)[C@@H](O)c1ccc(Cl)cc1)c1ccccc1 | -
SMILES | TTR transcr act | others
CC(NC(=O)c1ccco1)C(=O)OCc1cccc(C(F)(F)F)c1 (stereo not given) | 11.2 | HuH7 TTR inh=-;TTR up confirm=-
CC(C)[C@H](NC(=O)c1ccco1)C(=O)OCC(=O)Nc1cccc(F)c1 | -
CCn1c(SCC(=O)NCc2ccccc2)nc2nc3c(cc2c1=O)CCCC3 | -
CC1CCC2(CCC(=O)N2C[C@@H](O)c2ccccc2)CC1 (stereo not given in full) | -
COc1ccc(Cn2cc(COC(=O)N3CCCC3)nn2)cc1 | -
O=C1CCC(CCc2nc3ccccc3[nH]2)(c2ccccc2)C(=O)N1 (stereo not given) | 21 | HuH7 TTR inh=-;TTR up confirm=-
COc1cccc(NC(=O)Nc2c(-c3ccc(F)cc3)nc3ncccn23)c1 | -
Cc1ccc(C(=O)OCC(=O)NC2CCCc3ccccc32)o1 (stereo not given) | 18.1 | HuH7 TTR inh=-;TTR up confirm=-
CCCCOCCCNC(=O)C[C@@H]1C(=O)N(CCc2ccc(Cl)cc2)C2=CCCC[C@]21C(=O)OCC | -
CN(C)CCCNC(=O)C[C@@H]1CC[C@@H]2[C@H](COc3ccc(NC(=O)c4cccc(F)c4)cc3C(=O)N2C)O1 | -
CCOC(=O)/C(=C\c1ccc(C)cc1)NC(=O)c1ccccc1 | -
O=C(COC(=O)/C=C/c1ccc(Cl)cc1)NC1CCCC1 | -
Cc1cccc(NC(c2ccc(O)cc2)c2ccc3ccc(C)nc3c2O)n1 (stereo not given) | 15.1 | HuH7 TTR inh=20.1;TTR up confirm=-
CCCc1nnc(-c2ccc(OC)cc2)o1 | 12 | HuH7 TTR inh=-;TTR up confirm=-
CC(C)OC(=O)CSc1nc2ncc(Cl)cc2[nH]1 | -
COC(=O)[C@]12C[C@H](CC(=O)N3CCN(C(=O)c4ccco4)CC3)C(=O)N(CCc3ccc(OC)c(OC)c3)C1=C[C@H](C(C)C)O[C@@H]2C1CC1 | -
CC(=O)c1ccn(S(=O)(=O)c2ccc(Cl)cc2)c1 | -
COc1ccccc1Nc1nnc(SCC(=O)Nc2cc(C)on2)s1 | -
Cc1nc2ccccc2n1S(=O)(=O)c1ccc(Br)cc1 | -
CN(Nc1cccc(Cl)c1)c1cccc(Cl)c1 | 11.4 | HuH7 TTR inh=-;TTR up confirm=-
COc1ccc(C(CC(=O)O)NC(=O)c2cc3cc(Br)ccc3oc2=O)cc1OC (stereo not given) | -

Screening results: PubChem BioAssay, The Scripps Research Institute Molecular Screening Center
